Screening data (PubChem BioAssay)
gsp antagonist: gsp mutant antagonism; 340,000 compounds, 0.4% hits; Potency, µM (highest dose often 76.9 µM), inactives show at the highest dose activity change, negative = inhibition, most hits filed as inhibitors; gsp-mutant cells, cAMP HTRF, 30 min; calls by dose curve; cell line not stated here;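 also: intracellular cAMP measured with PDE inhibitor Ro 20-1724 present during compound exposure; potency is read from the fitted curve at half-maximal effect; % is scaled to controls: 0 for no effect and ±100 for the full control effect; nearly all actives have a fitted effect of over 65% in size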
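Cells, 2000/well, grown 16–24 h in DMEM 10% FBS with 0.5 mg/ml G418, then compounds plus […] (300 uM addition stock), 30 min at 37C. cAMP read by HTRF (cAMP-d2 and anti-cAMP antibody-K in lysis buffer) after 30 min RT.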
Mm-Cpn inhibitor: inhibitors of Methanococcus maripaludis chaperonin TRiC (MmCpn) | purified Mm-Cpn ATPase, ADP Transcreener TR-FRET | Potency, µM (doses to about 76.9 µM), for inactives: at the top dose activity, negative = inhibition, hits mostly inhibitors | 330,000 compounds, 0.031% hits | AID 504842; active = well fitted inhibition curve with a large enough effect; inconclusive = small, poorly fitted or top-dose-only effect; also: potency is read from the fitted curve at half-maximal effect; % is scaled to controls: 0 for no effect and ±100 for the full control effect; nearly all actives have a fitted effect of over 80% in size
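25 nM Mm-CPN + cpd, 10 min 37°C; + 10 uM ATP, 30 min 37°C; buffer 30 mM Tris pH 7.4, 100 mM KCl, 5 mM MgCl2, 1 mM DTT; Transcreener ADP HTRF detection 30 min RT.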
TSHR antag: antagonists of human thyroid stimulating hormone receptor. P16473. TSHR-expressing cells, TSH-stimulated cAMP HTRF, 2 h; stronger effect = lower value. activity change, negative = inhibition, % at 11.5 µM. 330,000 compounds, 0.2% hits;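 active = activity change below a set negative limit, meaning inhibition stronger than a set level, cut at about -70% in these data; inconclusive = activity change between two set negative limits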; also: % is scaled to controls: 0 for no effect and ±100 for the full control effect
Target sequence (P16473 whole entry, looked up): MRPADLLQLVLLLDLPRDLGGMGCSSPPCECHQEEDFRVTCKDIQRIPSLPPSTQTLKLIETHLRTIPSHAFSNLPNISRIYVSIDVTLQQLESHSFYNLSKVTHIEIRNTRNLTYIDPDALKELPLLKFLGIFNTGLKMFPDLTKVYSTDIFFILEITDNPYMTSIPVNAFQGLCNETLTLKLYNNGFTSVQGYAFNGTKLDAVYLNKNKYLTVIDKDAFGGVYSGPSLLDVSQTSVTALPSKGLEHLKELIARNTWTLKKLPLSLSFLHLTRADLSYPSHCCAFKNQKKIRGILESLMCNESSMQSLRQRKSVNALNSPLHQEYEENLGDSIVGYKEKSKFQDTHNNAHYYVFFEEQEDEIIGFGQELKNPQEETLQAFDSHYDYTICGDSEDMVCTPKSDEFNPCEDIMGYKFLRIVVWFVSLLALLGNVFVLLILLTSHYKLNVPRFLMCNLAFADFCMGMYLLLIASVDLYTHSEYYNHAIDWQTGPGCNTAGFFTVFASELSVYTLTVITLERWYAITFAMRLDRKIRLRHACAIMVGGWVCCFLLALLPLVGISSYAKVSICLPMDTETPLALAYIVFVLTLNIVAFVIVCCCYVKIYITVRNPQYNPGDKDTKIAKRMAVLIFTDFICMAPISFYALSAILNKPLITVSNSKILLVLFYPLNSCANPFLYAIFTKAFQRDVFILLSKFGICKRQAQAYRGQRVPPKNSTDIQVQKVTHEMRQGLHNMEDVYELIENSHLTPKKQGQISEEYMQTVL
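Read-out is FRET at 665 nm (cryptate excitation 337 nm) from a cryptate-tagged anti-cAMP antibody, competed by cell cAMP against cAMP-d2. Compounds are tested on freshly harvested TSHR cells challenged with 4nM TSH (EC80) for 2 hours at 37 deg C.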
CCT chaperon mod: cytosolic chaperonin activity modulation; purified chaperonin ATPase assay, HTRF ADP detection, 30 min; 360,000 compounds, 0.3% hits; activity change, % (concentration not given with the values), hits read low; in the data active = activity change below about -30%; also: % is scaled to controls: 0 for no effect and ±100 for the full control effect
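Nucleotide hydrolysis assay: TRiC at 20–40 nM final (set by batch activity) with 10 uM ATP, 30 min at 37 °C, in presence of 76 uM compound. Detection by competitive ADP HTRF, 30 min ambient.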
uPA surface inh: cell surface uPA generation inhibition. cell surface uPA generation assay, qHTS. Potency, µM (titrated, usually from 38.3 µM), for inactives: at the top dose activity change, negative = inhibition, usual class: inhibitors. 330,000 compounds, 0.31% hits; active = well fitted inhibition curve with a large enough effect; inconclusive = small, poorly fitted or top-dose-only effect; inactive = no such curve, though single readings can be large or run the other way; tested in mouse RAW 264.7 cells; also: potency is read from the fitted curve at half-maximal effect; % is scaled to controls: 0 for no effect and ±100 for the full control effect; nearly all actives have a fitted effect of over 55% in size
gsp agonist: agonists of gsp mutant (McCune-Albright syndrome); gsp mutant cells, cAMP HTRF, 30 min; Potency, µM (top dose mostly 76.9 µM), for the others: top-dose activation (cAMP increase), most hits filed as activators; 340,000 compounds, 0.13% hits; AID 624287; active = well fitted activation curve with a large enough effect; inconclusive = small, poorly fitted or top-dose-only effect, or another doubt; inactive = no such curve, though single readings can be large or run the other way; cell line not stated here;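 also: phosphodiesterase inhibitor Ro 20-1724 added with compounds to block cAMP breakdown; potency is read from the fitted curve at half-maximal effect; nearly all actives have a fitted effect of over 60% in size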
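Cells stably selected in G418 were plated at 2000/well, grown 16-24 hr, then given compounds in DMSO with the PDE inhibitor […] (300 uM solution added) for 30 min at 37C; cAMP was read by HTRF.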
* hit, by the source's call; ? = inconclusive; . = not tested or not shown; [ ] = another dose, or the depositor's remark. This is a sample that favours compounds with a hit; in the whole collection about 1.2% have one here.

SMILES	gsp antagonist	Mm-Cpn inhibitor	TSHR antag	CCT chaperon mod	uPA surface inh	gsp agonist
CCOC(=O)[C@@H]1[C@H]2COc3ccccc3[C@H]2N2C(=O)N(c3cccc(F)c3)C(=O)[C@]12C	-5%	-1%	-8	-1	-9%	13%
COc1ccc(-c2csc(NC(=O)CS(=O)(=O)c3ccccc3)n2)cc1OC	.	.	.	-31*	.	0%
O=[N+]([O-])c1ccc(S(=O)(=O)NCCS(=O)(=O)N2CCN(c3ccccc3)CC2)cc1	?	1%	2	-1	-4%	-25%
O=c1oc2ccccc2cc1-c1csc(NN=C2CCCC2)n1	-28%	-6%	6	-1	7%	-21%
CCCNC(=O)c1ccccc1NS(=O)(=O)c1ccc(OC)c(OC)c1	-1%	1%	7	1	0%	-29%
COc1ccc(-c2noc(CCC(=O)N3CCN(c4cccc(C(F)(F)F)c4)CC3)n2)cc1	?	-4%	-24	-2	12%	-47%
COc1ccccc1-c1nnc(SC(C(=O)c2c[nH]c3ccccc23)c2ccccc2)n1C (centres undefined)	35µM*	-2%	0	1	17%	5%
Cc1cc2cc(CCNC(=O)c3ccc(S(=O)(=O)N4CCCC4)cc3)c(=O)[nH]c2cc1C	-15%	1%	-77*	0	?	7%
Cc1c(C(=O)N(CCC#N)c2ccccc2)sc2nc3n(c(=O)c12)CCCC3	-6%	-2%	1	-1	-2%	?
COc1ccc(C2CC(c3ccccc3)=NN2C(=S)Nc2ccccc2)cc1 (centres undefined)	-7%	50µM*	-8	-9	10%	5%[15.4 µM]
C(=N\N1CCN(C2c3ccccc3-c3ccccc32)CC1)/c1ccccn1	-4%	2%	25	-3	-1%	-33%
CCOC(=O)c1c(C)c(C(=O)NC2CCCCC2)c(C)n1CC	6%	-1%	1	1	4%	16%
CN[C@H]1CCc2cc(OC)c(OC)c(OC)c2-c2ccc(N(C)CC(OC)OC)c(=O)cc21	13%	-3%	1	-1	3.5µM*	?
O=C(CSc1ccc2nnc(-c3ccccn3)n2n1)Nc1ccccc1	14%	-1%	9	-1	-2%	-20%[15.4 µM]
Cc1cc(N2C(=O)C(O)=C(C(=O)c3ccco3)C2c2ccc(Cl)cc2)no1 (centres undefined)	5%	-5%	-10	-1	45%	11µM*
CS(=O)(=O)c1ccc2c(c1)sc1nc(=O)c(/C=C3/C=CC(=O)C(O)=C3)c(N)n12	-21%	-6%	23	0	-3%	1%[15.4 µM]
COc1ccc(CCn2c(=N)c(C(=O)NCC3CCCO3)cc3c(=O)n4ccccc4nc32)cc1OC (centres undefined)	-12%	2%	2	0	?	6%
O=P(CCCCCCCCCP(=O)(c1ccccc1)c1ccccc1)(c1ccccc1)c1ccccc1	40µM*	-1%	11	-1	-15%	-26%
C(#Cc1ccccc1)C[N+]1(CC#Cc2ccccc2)CCCCC1	13%	0%	-3	-2	-11%	4%[15.4 µM]
CN(C)c1nc(-c2ccccc2)ncc1S(=O)(=O)c1ccccc1	-8%	-4%	3	-32*	12%	3%
O=C(Cn1cc2c(n1)CCCC2)NCCCN1CCN(Cc2ccccc2)CC1	9%	-1%	1	0	-11%	8%
COc1ccc(CCN2C(=O)C=CC2=O)cc1OC	-8%	.	.	-1	-11%	8%
O=C(O)c1ccc(N2C(=O)c3cccc4c(C(=O)O)ccc(c34)C2=O)cc1	-7%	0%	-1	-4	-5%	20µM*
Cc1cc(C)c(SSc2nnnn2-c2ccccc2)c(C)c1	.	.	.	-38*	.	?
CCOC(=O)c1ccc(NC(=O)C23CCC(C)(C(=O)O2)C3(C)C)cc1 (centres undefined)	-11%	0%	15	-38*	2%	?
SMILES	gsp antagonist	Mm-Cpn inhibitor	TSHR antag	CCT chaperon mod	uPA surface inh	gsp agonist
CCOC(=O)C1C(=O)CC(C)(O)C(C(=O)OCC)C1c1ccc(OC)cc1 (centres undefined)	9%	.	.	-32*	1%	-15%
COC(=O)CCCNC(=O)c1ccccn1	10%	0%	-7	-2	1%	-30%
O=C(NNC(=S)NCc1ccccc1)c1ccc(Br)o1	-35%	2%	3	1	2.8µM*	-20%
COc1ccc(N(CC(=O)NCCSC2CCCCC2)S(=O)(=O)c2ccc(C)cc2)cc1	2%	-2%	6	-3	-12%	-21%
CCOc1cc(/C=C2\SC(=O)N(c3ccc(O)cc3)C2=O)ccc1O	32µM*	2%	-9	3	14%	10%
COc1ccc(C(CC(=O)Nc2cc(C)ccn2)N2Cc3ccccc3C2=O)cc1 (centres undefined)	-20%	1%	5	0	-6%	0%
CCOC(=O)c1cccc(NC(=O)CSc2nnc(COc3ccccc3)n2CC)c1	?	-1%	2	-2	.	26%
CCOC(=O)C1(C)NC(c2ccc(O)cc2)C2C(=O)N(c3ccccc3)C(=O)C21 (centres undefined)	1%	0%	4	0	27%	23%
Cc1ccc(C(=O)Nc2scc(-c3ccccc3)c2C(=O)O)cc1	-27%	.	.	0	-15%	-2%[15.4 µM]
Cc1ccc(S(=O)(=O)Nc2ccc(O)c3ncccc23)cc1	-12%	3%	12	-2	7.9µM*	-46%
O=C1c2ccccc2NC(c2cnc3ccccc3n2)N1O (centres undefined)	-11%	-1%	-7	2	-4%	22µM*
COC(=O)c1c(SCc2cccc3ccccc23)nc(=O)[nH]c1C	-4%	-1%	3	-3	-1%	-2%[15.4 µM]
O=C(CCc1ccccc1)Nc1cccc(S(=O)(=O)N2CCOCC2)c1	-11%	0%	-3	-35*	-30%	6%
CC(=O)c1cccc(NC(=S)NC(=O)c2ccc(Br)cc2)c1	4%	-3%	7	-40*	-1%	14%
Cc1ccc(C)c(NC(=O)CSc2nc3nc(-c4cccs4)cc(C(F)(F)F)c3c(=O)[nH]2)c1	-10%	?	-28	-4	-6%	20µM*
CCOC(=O)CSC1=NC(=O)/C(=C\c2ccc(Cl)cc2)S1	32µM*	0%	-28	0	-7%	17%
CCOc1cc(N2CCOCC2)c(OCC)cc1NC(=O)COc1ccccc1[N+](=O)[O-]	-14%	0%	-1	-9	1%	-6%[15.4 µM]
Cc1nnc(NC(=O)C2CCN(S(=O)(=O)c3cc([N+](=O)[O-])ccc3Cl)CC2)o1	35µM*	-3%	13	1	6%	-29%
